Results taken from PubChem BioAssay AID1159580 (chemical genetic matrix, 2015).
Where “and” joins values, the source holds several entries; their conditions need not be identical. Equal entries are not always repeated. The whole screen tested about 5,500 compounds, of which about 2,000 (36%) were called active. About 18% were inconclusive and are not listed. Rule as the data show it: active = normalized growth mostly below about 0.91 (no sharp cut-off); inconclusive = no clear call, values can overlap the other calls; inactive = mostly above about 0.92. The list shows a part of the results. More than one record can exist for a structure, and the calls need not agree.

Experiment: chemical genetic growth profiling, strain panel (AID 1159580);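 also: tested at 20 µM; growth read once vehicle control cultures reached saturation at 30 °C; 1 = growth at the plate median or of vehicle wells; lower values mean less growth of the strain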
Settings: growth OD

Measured: normalized growth

CSc1ccc2c(c1)N(CCC1CCCCN1C)c1ccccc1S2 (stereo not given)
0.107 (active) and 0.972 (inactive): S. cerevisiae deletion strains, locus YPL241C, strain CIN2, stronger effect = lower value
0.123 (active) and 0.981 (inactive): S. cerevisiae deletion strains, locus YMR307W, strain GAS1, stronger effect = lower value
active: S. cerevisiae deletion strains, locus YJR075W, strain HOC1, stronger effect = lower value 0.823 | S. cerevisiae deletion strains, locus YKL190W, strain CNB1, stronger effect = lower value 0.0633 | S. cerevisiae deletion strains, locus YKR001C, strain vps1, stronger effect = lower value 0.0672 | S. cerevisiae deletion strains, locus YLR039C, strain RIC1, stronger effect = lower value 0.175 | S. cerevisiae deletion strains, locus YLR058C, strain SHM2, stronger effect = lower value 0.0859 | S. cerevisiae deletion strains, locus YLR102C, strain apc9, stronger effect = lower value 0.176 | S. cerevisiae deletion strains, locus YLR262C, strain YPT6, stronger effect = lower value 0.155 | S. cerevisiae deletion strains, locus YLR268W, strain sec22, stronger effect = lower value 0.122 | S. cerevisiae deletion strains, locus YLR330W, strain CHS5, stronger effect = lower value 0.0954 | S. cerevisiae deletion strains, locus YLR342W, strain FKS1 (second series), stronger effect = lower value 0.07 | S. cerevisiae deletion strains, locus YLR342W, strain FKS1, stronger effect = lower value 0.866 | S. cerevisiae deletion strains, locus YLR371W, strain rom2, stronger effect = lower value 0.116 | S. cerevisiae deletion strains, locus YLR418C, strain cdc73, stronger effect = lower value 0.155 | S. cerevisiae deletion strains, locus YML016C, strain PPZ1, stronger effect = lower value 0.0677 | S. cerevisiae deletion strains, locus YML032C, strain rad52, stronger effect = lower value 0.484 | S. cerevisiae deletion strains, locus YML124C, strain tub3, stronger effect = lower value 0.282 | S. cerevisiae deletion strains, locus YMR058W, strain fet3, stronger effect = lower value 0.859 | S. cerevisiae deletion strains, locus YMR223W, strain ubp8, stronger effect = lower value 0.142 | S. cerevisiae deletion strains, locus YMR231W, strain pep5, stronger effect = lower value 0.32 | S. cerevisiae deletion strains, locus YMR263W, strain SAP30, stronger effect = lower value 0.569 | S. cerevisiae deletion strains, locus YNL067W, strain RPL9B, stronger effect = lower value 0.221 | S. cerevisiae deletion strains, locus YNL153C, strain GIM3, stronger effect = lower value 0.0926 | S. cerevisiae deletion strains, locus YNL209W, strain ssb2, stronger effect = lower value 0.856 | S. cerevisiae deletion strains, locus YNL224C, strain SQS1, stronger effect = lower value 1.11 [resistant] | S. cerevisiae deletion strains, locus YNL233W, strain BNI4, stronger effect = lower value 0.0906 | S. cerevisiae deletion strains, locus YNL307C, strain MCK1, stronger effect = lower value 0.1 | S. cerevisiae deletion strains, locus YNL322C, strain KRE1, stronger effect = lower value 0.0818 | S. cerevisiae deletion strains, locus YNR052C, strain pop2, stronger effect = lower value 0.133 | S. cerevisiae deletion strains, locus YOL006C, strain TOP1, stronger effect = lower value 0.115 | S. cerevisiae deletion strains, locus YOL147C, strain pex11, stronger effect = lower value 0.176 | S. cerevisiae deletion strains, locus YOR061W, strain CKA2, stronger effect = lower value 0.0575 | S. cerevisiae deletion strains, locus YOR069W, strain VPS5, stronger effect = lower value 0.36 | S. cerevisiae deletion strains, locus YOR083W, strain WHI5 (second series), stronger effect = lower value 0.774 | S. cerevisiae deletion strains, locus YOR136W, strain idh2, stronger effect = lower value 0.139 | S. cerevisiae deletion strains, locus YOR144C, strain elg1, stronger effect = lower value 0.541 | S. cerevisiae deletion strains, locus YOR184W, strain ser1, stronger effect = lower value 0.128 | S. cerevisiae deletion strains, locus YOR316C, strain cot1, stronger effect = lower value 0.132 | S. cerevisiae deletion strains, locus YPL051W, strain arl3, stronger effect = lower value 0.881 | S. cerevisiae deletion strains, locus YPR119W, strain clb2, stronger effect = lower value 0.31 | S. cerevisiae deletion strains, locus YPR163C, strain tif3, stronger effect = lower value 0.0768 | S. cerevisiae deletion strains, locus YPR167C, strain met16, stronger effect = lower value 0.196 | S. cerevisiae deletion strains, strain wtn01, stronger effect = lower value 0.0859 | S. cerevisiae strains, strain wild type, stronger effect = lower value 0.0579
inactive: S. cerevisiae deletion strains, locus YKL009W, strain mrt4, stronger effect = lower value 0.978 | S. cerevisiae deletion strains, locus YKL068W, stronger effect = lower value 1.01 | S. cerevisiae deletion strains, locus YKL085W, strain MDH1 (second series), stronger effect = lower value 1 | S. cerevisiae deletion strains, locus YKL085W, strain MDH1, stronger effect = lower value 1 | S. cerevisiae deletion strains, locus YKL160W, strain elf1, stronger effect = lower value 0.937 | S. cerevisiae deletion strains, locus YKR026C, strain gcn3, stronger effect = lower value 1.02 | S. cerevisiae deletion strains, locus YKR091W, strain srl3, stronger effect = lower value 1.03 | S. cerevisiae deletion strains, locus YLL001W, strain dnm1, stronger effect = lower value 0.964 | S. cerevisiae deletion strains, locus YLL026W, stronger effect = lower value 0.981 | S. cerevisiae deletion strains, locus YLL041C, strain sdh2, stronger effect = lower value 0.976 | S. cerevisiae deletion strains, locus YLR027C, strain aat2, stronger effect = lower value 0.946 | S. cerevisiae deletion strains, locus YLR113W, strain HOG1, stronger effect = lower value 0.996 | S. cerevisiae deletion strains, locus YLR221C, strain rsa3, stronger effect = lower value 0.932 | S. cerevisiae deletion strains, locus YLR258W, strain gsy2, stronger effect = lower value 0.941 | S. cerevisiae deletion strains, locus YLR262C, strain YPT6 (second series), stronger effect = lower value 1.1 | S. cerevisiae deletion strains, locus YLR320W, strain mms22, stronger effect = lower value 1 | S. cerevisiae deletion strains, locus YLR357W, strain rsc2, stronger effect = lower value 0.996 | S. cerevisiae deletion strains, locus YLR370C, strain arc18, stronger effect = lower value 0.962 | S. cerevisiae deletion strains, locus YLR384C, strain iki3, stronger effect = lower value 0.984 | S. cerevisiae deletion strains, locus YML120C, strain ndi1, stronger effect = lower value 0.971 | S. cerevisiae deletion strains, locus YMR078C, strain ctf18, stronger effect = lower value 1.04 | S. cerevisiae deletion strains, locus YMR125W, strain sto1, stronger effect = lower value 0.95 | S. cerevisiae deletion strains, locus YMR129W, stronger effect = lower value 0.977 | S. cerevisiae deletion strains, locus YMR205C, strain PFK2, stronger effect = lower value 0.966 | S. cerevisiae deletion strains, locus YNL071W, strain lat1, stronger effect = lower value 1.05 | S. cerevisiae deletion strains, locus YNL128W, strain TEP1, stronger effect = lower value 1 | S. cerevisiae deletion strains, locus YNL175C, strain NOP13, stronger effect = lower value 1.07 | S. cerevisiae deletion strains, locus YNL183C, strain NPR1, stronger effect = lower value 0.944 | S. cerevisiae deletion strains, locus YNL197C, strain WHI3, stronger effect = lower value 1.05 | S. cerevisiae deletion strains, locus YNL248C, strain rpa49, stronger effect = lower value 0.978 | S. cerevisiae deletion strains, locus YNL250W, strain rad50, stronger effect = lower value 1 | S. cerevisiae deletion strains, locus YNL271C, strain bni1, stronger effect = lower value 1 | S. cerevisiae deletion strains, locus YNL298W, strain CLA4, stronger effect = lower value 1 | S. cerevisiae deletion strains, locus YNL322C, strain KRE1 (second series), stronger effect = lower value 1.04 | S. cerevisiae deletion strains, locus YNR049C, strain mso1, stronger effect = lower value 0.968 | S. cerevisiae deletion strains, locus YOL012C, strain htz1 0.211 | S. cerevisiae deletion strains, locus YOR001W, strain rrp6, stronger effect = lower value 0.956 | S. cerevisiae deletion strains, locus YOR070C, strain gyp1, stronger effect = lower value 0.948 | S. cerevisiae deletion strains, locus YOR080W, strain dia2, stronger effect = lower value 0.976 | S. cerevisiae deletion strains, locus YOR083W, strain WHI5, stronger effect = lower value 0.915 | S. cerevisiae deletion strains, locus YOR106W, strain vam3, stronger effect = lower value 0.88 | S. cerevisiae deletion strains, locus YOR231W, strain MKK1, stronger effect = lower value 1 | S. cerevisiae deletion strains, locus YOR265W, strain rbl2, stronger effect = lower value 0.961 | S. cerevisiae deletion strains, locus YOR270C, strain vph1, stronger effect = lower value 0.866 | S. cerevisiae deletion strains, locus YOR290C, strain snf2, stronger effect = lower value 0.981 | S. cerevisiae deletion strains, locus YPL078C, strain atp4, stronger effect = lower value 0.989 | S. cerevisiae deletion strains, locus YPL106C, strain sse1, stronger effect = lower value 1.02 | S. cerevisiae deletion strains, locus YPL240C, strain hsp82, stronger effect = lower value 0.98 | S. cerevisiae deletion strains, locus YPL256C, strain CLN2, stronger effect = lower value 0.975 | S. cerevisiae deletion strains, locus YPR141C, strain kar3, stronger effect = lower value 1.02
